{
  "source": "the OligoGym collection",
  "data": [
    {"molecular_target": "CD86", "experiment": "pooled miR-30 sensor sort-seq; sequence = guide strand", "conditions": "shRNA", "values": [
      {"sequence": "AACACTGTCAAATTTCTCTTTG", "sensor-assay potency score (higher = more potent)": -0.375},
      {"sequence": "TCTTGGTCTGTTCACTCTCTTC", "sensor-assay potency score (higher = more potent)": -1.55},
      {"sequence": "TAACCGTGTATAGATGAGCAGG", "sensor-assay potency score (higher = more potent)": -0.921},
      {"sequence": "TATACTTGGAATGAACACTGTC", "sensor-assay potency score (higher = more potent)": 1.09},
      {"sequence": "AAGATGGTCATATTGCTCGTAA", "sensor-assay potency score (higher = more potent)": -0.638},
      {"sequence": "TCATATTGCTCGTAACATCAGG", "sensor-assay potency score (higher = more potent)": -0.912},
      {"sequence": "ATTATCTTGAGATTTCTGCATA", "sensor-assay potency score (higher = more potent)": -0.445},
      {"sequence": "TAGCAAGCACTGACAGTTCAGA", "sensor-assay potency score (higher = more potent)": -0.996},
      {"sequence": "TTATATTAGAAATTGGTACTAT", "sensor-assay potency score (higher = more potent)": 0.249},
      {"sequence": "TATTGCTCGTAACATCAGGGAA", "sensor-assay potency score (higher = more potent)": -0.935},
      {"sequence": "TTCTGTGACATTATCTTGAGAT", "sensor-assay potency score (higher = more potent)": 0.246},
      {"sequence": "TAACTGTTGGAAGTACAGCTGT", "sensor-assay potency score (higher = more potent)": -0.0777}
    ]},
    {"molecular_target": "CD8B", "experiment": "pooled miR-30 sensor sort-seq; sequence = guide strand", "conditions": "shRNA", "values": [
      {"sequence": "TTGCATCCCGAAACACAGCTAT", "sensor-assay potency score (higher = more potent)": -0.634},
      {"sequence": "TTATTTGTACAACTAAGACATT", "sensor-assay potency score (higher = more potent)": -1.21},
      {"sequence": "TATGTATGCAGGGGTCTGCTGG", "sensor-assay potency score (higher = more potent)": -1.19},
      {"sequence": "AAGGAAATCAACCACACTCAGC", "sensor-assay potency score (higher = more potent)": -1.28},
      {"sequence": "TTCTCCAGTGGATGTAATCTTA", "sensor-assay potency score (higher = more potent)": -0.513},
      {"sequence": "TGTACAACTAAGACATTTGTAT", "sensor-assay potency score (higher = more potent)": 0.113},
      {"sequence": "TATTGCTGTAGTATCCATGCAG", "sensor-assay potency score (higher = more potent)": 0.681},
      {"sequence": "TACATTTGGTTCCACAAGGGGG", "sensor-assay potency score (higher = more potent)": -0.791},
      {"sequence": "TATCTTCTCCTGTTCCACCTCT", "sensor-assay potency score (higher = more potent)": 0.0744},
      {"sequence": "TACTGAGGGAGATTTTAGCCTC", "sensor-assay potency score (higher = more potent)": -0.613},
      {"sequence": "AAACACAGCTATCTTCTCCTGT", "sensor-assay potency score (higher = more potent)": 0.733},
      {"sequence": "TTGAGGGTGGACTTCTTGGTGG", "sensor-assay potency score (higher = more potent)": -0.918},
      {"sequence": "TAATCTTAGTTGTTTCATGAAA", "sensor-assay potency score (higher = more potent)": -1.22},
      {"sequence": "TATTTGTACAACTAAGACATTT", "sensor-assay potency score (higher = more potent)": -1.4},
      {"sequence": "TTTTTCCACATCGTGCTCGTTA", "sensor-assay potency score (higher = more potent)": -0.473},
      {"sequence": "TTGGTTTGCACCTTTATGTATG", "sensor-assay potency score (higher = more potent)": -1.15},
      {"sequence": "TTTAGCCTCGCAGGACAGCATC", "sensor-assay potency score (higher = more potent)": -1.65},
      {"sequence": "TAACCGGCACACTCTCTTCTTG", "sensor-assay potency score (higher = more potent)": -0.762},
      {"sequence": "AACACAGCTATCTTCTCCTGTT", "sensor-assay potency score (higher = more potent)": -0.341}
    ]},
    {"molecular_target": "CDC23", "experiment": "pooled miR-30 sensor sort-seq; sequence = guide strand", "conditions": "shRNA", "values": [
      {"sequence": "TATATTTGATGTAACACTGGGC", "sensor-assay potency score (higher = more potent)": 0.351},
      {"sequence": "TTTATTAAAACAGACCAGCTTG", "sensor-assay potency score (higher = more potent)": -0.155},
      {"sequence": "TAAATGCACAACACTTTTGTGC", "sensor-assay potency score (higher = more potent)": -0.535},
      {"sequence": "TAAGAATCAAACATCATTCTGG", "sensor-assay potency score (higher = more potent)": 0.585},
      {"sequence": "TTTGTGCACAAGTTGAAGCTTC", "sensor-assay potency score (higher = more potent)": -0.382},
      {"sequence": "TTGAGTGGAGAAACTCTGCGTG", "sensor-assay potency score (higher = more potent)": 0.52},
      {"sequence": "TCTATCAACTGCAACTCTGTGT", "sensor-assay potency score (higher = more potent)": 0.16},
      {"sequence": "TATAATCCTATCTCCTTGCTTG", "sensor-assay potency score (higher = more potent)": 0.291},
      {"sequence": "TATAGCTAACAATATAGCCATC", "sensor-assay potency score (higher = more potent)": -1.75}
    ]}
  ]
}
